Consider 17 molecules from PubChem BioAssay (NCI).

Compounds without any hit were thinned out: in the full panel of roughly 83,000, 20% have a hit.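 Interpretation: 100, growth as untreated; towards 0, rising growth inhibition; 0, no net growth; 0 to -100, cell death. Compounds scoring below 10 were considered active.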 Unmarked numbers belong to inactive results. Calls of active or inactive are those of the source.

Test in all cases: NCI-60 one-dose screen, 48 h (100 = growth as untreated, 0 = no growth, -100 = all killed)
What all share (settings): 10 µM

Test [1] deals with SR leukemia.
Test [2] concerns RPMI-8226 leukemia.
Test [3] has as its system OVCAR-8 ovarian.
Test [4] has as its system OVCAR-5 ovarian.
Test [5] deals with OVCAR-4 ovarian.
The subject of test [6] is SK-OV-3 ovarian.
Test [7] relates to IGROV1 ovarian.
In test [8] the test system is OVCAR-3 ovarian.
Test [9] concerns HS 578T breast.
Test [10] concerns NCI/ADR-RES ovarian.
For test [11], the system named is T-47D breast.
Test [12] concerns BT-549 breast.
The test system of test [13] is MDA-MB-435 melanoma.
Test [14] deals with SW-620 colon.
In test [15] the test system is MCF7 breast.
For test [16], the system named is HCT-116 colon.
Test [17] relates to HCC-2998 colon.
Test [18] concerns KM12 colon.

In the case of `Cc1cccc2c(Nc3ccc(NS(C)(=O)=O)cc3)c3ccc([N+](=O)[O-])cc3nc12`, the growth was 2.56% (active) in [1]; 0.668% (active) in test [2]; 2.24% (active) in test [3]; 49.9% in [4]; 16.6% in test [5]; 38.3% in [6]. The growth in test [7] was -27.4% (active); in [8], -28.9% (active); in test [9] it was 56.6%; in test [10] it was 66.6%; in test [11] it was 0.696% (active); in test [12] it was 29.1%. The growth in [13] was 33.2%; in test [14], -43.5% (active); in test [15], 0.147% (active); in [16], 5.63% (active); in test [17], -30.6% (active); in test [18] it was -46.6% (active).

With `COc1ccc(/C=C(\c2cc(OC)c(OC)c(OC)c2)c2nnc(-c3cccs3)o2)cc1`, the growth in test [1] is 78.3%; in test [2], 83.9%; in test [3] it was 47.6%; in [4], 99.4%; in [5], 26.6%; in test [6] it was 62.7%. The growth in test [7] was 71.7%; in test [8], 82.6%; in test [9], 43.6%; in [10], 66.4%; in [11], 78.7%; in [12] it was 84.4%. Further, the growth is 65.9% in [13]; 89.1% in test [14]; 72.4% in test [15]; 66.4% in test [16]; 89.2% in [17]; 90% in test [18].

As to `N/C(=N\O)c1cn(C2OC(CO)C(O)C2O)c2ncnc(N)c12` (stereo unspecified), the growth in [1] is -4.39% (active); in test [2], -43.6% (active); in test [3], -14.4% (active); in test [4] it was 24.3%; in [5], -21.6% (active); in test [6] it was -30.2% (active). Further, the growth in test [7] was -13.7% (active); in test [8], -18.3% (active); in [9] it was -5.15% (active); in test [10] it was 4.77% (active); in [11], -7.04% (active); in [12], 14%. The growth in [13] was -73.1% (active); in [14], -12.1% (active); in test [15] it was -29.9% (active); in test [16], 9.85% (active); in test [17] it was -23.1% (active); in [18] it was -24.2% (active).

Consider `COc1cccc2c1O/C(=C\c1ccc([N+](=O)[O-])s1)C2=O`, for which the growth was 8.26% (active) in test [1]; 25.7% in [2]; 24.7% in [3]; 101% in test [4]; 74.2% in test [5]; 96.6% in test [6]. For the same molecule, the growth in test [7] was 25.9%; in test [8], -16.7% (active); in test [9], 40.8%; in [10] it was 87.5%; in test [11], 39.6%; in [12], -14.3% (active). For the same molecule, the growth in test [13] was 48.4%; in test [14], -28.6% (active); in [15] it was 42.8%; in [16], -14% (active); in [17] it was 89.7%; in test [18] it was 18.3%.

Take `CCCCCc1cc[n+](CC(=O)c2ccc(Cl)cc2)cc1`: the growth was 86% in test [1]; 91.5% in test [2]; 98.8% in [3]; 71.4% in [4]; 96.3% in [5]; 99.1% in test [6]. The growth was 86.5% in [7]; 59.8% in test [8]; 95.9% in test [9]; 99.7% in test [10]; 90.6% in test [11]; 86.6% in [12]. Moreover, the growth is 86.7% in test [13]; 83.2% in test [14]; 89.7% in test [15]; 59% in [16]; 91% in [17]; 73.4% in test [18].

As for `CCCCCCCCCCCCCCCCCBr`, the growth is 92.7% in test [1]; 102% in [2]; 106% in test [3]; 100% in test [4]; 111% in test [5]; 100% in [6]. Moreover, the growth in test [7] is 103%; in test [8], 114%; in test [9], 91.9%; in test [10] it was 104%; in test [11], 95.6%; in [12], 112%. For the same molecule, the growth in test [13] is 99.6%; in test [14] it was 107%; in test [15], 101%; in test [16] it was 105%; in test [17] it was 96.2%; in [18] it was 113%.

Take `COc1cc(-c2nc3ccccc3[nH]2)ccc1OCc1nnc(-c2ccc(Br)cc2)o1`: the growth in test [1] is -25.7% (active); in [2], 51.5%; in test [3] it was 75.7%; in test [4] it was 109%; in test [5] it was 85.1%; in [6], 108%. Also, the growth in test [7] is 87.4%; in test [8], 110%; in [9], 78.4%; in test [10], 92.5%; in [11], 68.4%; in [12], 98.4%. Moreover, the growth was 81% in test [13]; 102% in test [14]; 53.6% in test [15]; 59.9% in test [16]; 102% in [17]; 69.2% in test [18].

Consider `COc1ccc(S(=O)(=O)Nc2ccc(OCc3nnc(-c4ccc(Cl)cc4)o3)c(F)c2)cc1`, for which the growth in test [1] was 18.4%; in [2] it was 31.6%; in [3], 60.4%; in [4] it was 98.5%; in [5], 45.5%; in test [6] it was 78.8%. For the same molecule, the growth in [7] was 79.4%; in [8], 71.8%; in test [9], 86.3%; in test [10], 45.7%; in test [11], 9.53% (active); in test [12], 55%. The growth in [13] is 64%; in test [14], 84.5%; in [15] it was 42.8%; in test [16], 54.6%; in test [17], 74.2%; in test [18], 56.3%.

For the molecule `COc1ccc(-c2nc3sc(-c4ccccc4)c(-c4ccccc4)n3c2/C=C/c2ccc(F)cc2)cc1`, the growth in test [1] is 90.5%; in [2], 95.5%; in test [3] it was 85%; in test [4], 88.2%; in [5], 83.2%; in test [6], 91.1%. In addition, the growth in test [7] was 115%; in [8], 94.1%; in [9] it was 95.8%; in test [10], 103%; in test [11], 77.6%; in test [12] it was 112%. Moreover, the growth in test [13] is 97.1%; in [14], 95.5%; in test [15] it was 73.8%; in [16] it was 77.3%; in test [17], 92.8%; in [18], 90.7%.

Turning to `O=C(N/N=c1/ccoc2cccnc12)N1CCN(c2ncccn2)CC1`, the growth was 20.6% in test [1]; 30.6% in test [2]; 25.3% in test [3]; 50% in test [4]; 18.3% in [5]; 15.4% in test [6]. Also, the growth in test [7] was 31.4%; in [8], 30.6%; in test [9], 51.4%; in test [10], 10.1%; in test [11] it was 9.29% (active); in [12], 47.9%. Moreover, the growth was 34.9% in test [13]; 33.1% in test [14]; 11.2% in test [15]; 16% in test [16]; 26.1% in [17]; 24.7% in test [18].

Take `Cc1nc2scc(-c3ccc(Cl)cc3)n2c(=O)c1CCN1CCOCC1`: the growth in test [1] is 81.4%; in test [2] it was 93.5%; in test [3] it was 104%; in test [4], 116%; in test [5], 95.1%; in test [6], 94.1%. The growth is 79.2% in test [7]; 104% in [8]; 106% in [9]; 108% in test [10]; 76.6% in test [11]; 103% in [12]. For the same molecule, the growth in [13] was 95.8%; in test [14], 105%; in [15], 90.2%; in test [16], 105%; in test [17] it was 106%; in test [18], 107%.

On to `CCN(Cc1ccccc1)C1CCN(Cc2cc(Br)ccc2O)CC1`, for which the growth in test [1] is 7.57% (active); in [2], 21.9%; in test [3], 59.9%; in [4] it was 68.1%; in test [5], 36.9%; in test [6], 76.9%. Moreover, the growth is 44.6% in [7]; 51.8% in test [8]; 56.6% in test [9]; 36.1% in test [10]; 44.3% in test [11]; 80.6% in test [12]. The growth in test [13] is 52.1%; in test [14] it was 63.7%; in [15], 46.5%; in test [16], 38.7%; in test [17], 2.04% (active); in test [18], 51.3%.

For `CCOc1cc(Br)c(C(C)NC(=O)c2cccc(OC)c2)cc1OCC` (stereo unspecified), the growth in test [1] is 3.32% (active); in [2] it was 36.3%; in test [3] it was 84.3%; in test [4] it was 88.7%; in test [5], 64.5%; in test [6] it was 96%. The growth in [7] is 73.8%; in test [8], 74.8%; in test [9] it was 75.5%; in test [10], 94.4%; in [11], 80.8%; in test [12] it was 87%. For the same molecule, the growth in [13] is 6.36% (active); in test [14] it was 85.7%; in test [15], 64.4%; in [16], 56.2%; in [17], 37.7%; in [18] it was 84.1%.

Take `CCOC(=O)CSC(=S)SCC(=O)OCC`: the growth in [1] was 84.8%; in test [2], 95.4%; in [3] it was 93%; in test [4] it was 107%; in [5], 97.4%; in test [6] it was 98.2%. Moreover, the growth was 117% in [7]; 122% in test [8]; 106% in test [9]; 106% in test [10]; 89.6% in test [11]; 106% in [12]. The growth in test [13] was 94.9%; in test [14], 135%; in test [15], 88.7%; in test [16], 99.1%; in test [17] it was 105%; in test [18], 100%.

On to `CS(=O)(=O)Nc1ccc(Nc2c3ccccc3nc3cc(Cl)ccc23)cc1`, for which the growth in [1] was 7.92% (active); in [2], 41.3%; in test [3] it was 25.5%; in test [4], 63.1%; in test [5] it was 56.7%; in test [6], 42.6%. Besides, the growth is 29.8% in [7]; 56.3% in test [8]; 81.8% in test [9]; 44.8% in test [10]; 26.9% in [11]; 52.4% in [12]. Besides, the growth in test [13] is 54.1%; in test [14], 30.4%; in test [15], 18.6%; in test [16], 16.5%; in test [17] it was 42.6%; in test [18], 48.2%.

In the case of `O=NN(CC(=O)N/N=C/C=C\c1ccccc1)CC(=O)N/N=C/C=C/c1ccccc1`, the growth in [1] was 85.7%; in [2], 95.2%; in [3] it was 51%; in test [4], 94.6%; in [5], 97.2%; in [6], 102%. Moreover, the growth in test [7] is 84%; in test [8], 103%; in test [9] it was 80.5%; in [10], 103%; in [11], 89%; in test [12], 123%. Moreover, the growth was 103% in [13]; 104% in test [14]; 69.6% in [15]; 96.2% in test [16]; 119% in [17]; 109% in test [18].

For `C[N+]1(CC2CO2)CCCCCC1` (stereo unspecified), the growth is 106% in test [1]; 103% in test [2]; 106% in test [3]; 95.9% in test [4]; 94.3% in [5]; 113% in [6]. The growth in test [7] is 112%; in test [8] it was 104%; in test [9], 114%; in test [10], 113%; in [11], 116%; in [12], 116%. In addition, the growth in test [13] is 102%; in [14] it was 106%; in test [15], 107%; in test [16], 103%; in test [17], 112%; in test [18], 93.9%.
